We go through three compounds from PubChem BioAssay (EPA / NIEHS).

What all share (conditions): mRNA level, 48 h; actives raise or lower the signal
Read-out in assay [1]: JUN Transcription Factor, JUN (gene 3725)
Description: LTEA_HepaRG_JUN: Life Technologies and Expression Analysis (LTEA) Assay for JUN Transcription Factor using HepaRG (AID 2283513). The gist of the method: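 mRNA measured by TaqMan qRT-PCR after 48 h chemical exposure of HepaRG cultures; normalization to three housekeeping genes. Duplicate eight-point half-log curves from 100 uM in 0.5% DMSO; gain or loss fitted against DMSO baseline.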

Read-out in assay [2]: Lipase C (LIPC), LIPC (gene 3990)
Description: LTEA_HepaRG_LIPC: Life Technologies and Expression Analysis (LTEA) Assay for Lipase C (LIPC) using HepaRG (AID 2283514). The essentials: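 In this multiplexed gene-expression screen, human HepaRG cultures received test chemicals for 48 h across eight concentrations with 100 uM highest, in duplicate. Values reflect LIPC mRNA induction or suppression versus DMSO vehicle, from normalized qRT-PCR.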

Read-out in assay [3]: Lipoprotein lipase (LPL), LPL (gene 4023)
Description: LTEA_HepaRG_LPL: Life Technologies and Expression Analysis (LTEA) Assay for Lipoprotein lipase (LPL) using HepaRG (AID 2283515). The essentials:
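Concentration-response testing used half-log steps from 100 uM in 0.5% DMSO on human HepaRG cells, 48 h, duplicate wells. Phenobarbital 1 mM served as induction control; LPL mRNA was normalized to ACTB, GAPDH, POLR2A.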

Read-out in assay [4]: MicroRNA 122 (MIR122), gene 406906
Description: LTEA_HepaRG_MIR122: Life Technologies and Expression Analysis (LTEA) Assay for MicroRNA 122 (MIR122) using HepaRG (AID 2283516). Also: the transcript read is the microRNA miR-122. The essentials:
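Expression measured by microfluidic qRT-PCR with three housekeeping genes for normalisation, after 48 h treatment of HepaRG cultures. Eight concentrations (top 100 uM, half-log steps, 0.5% DMSO vehicle) in duplicate; gain or loss fitted relative to vehicle.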

Read-out in assay [5]: matrix metalloproteinase-10 (MMP10), MMP10 (gene 4319)
Description: LTEA_HepaRG_MMP10: Life Technologies and Expression Analysis (LTEA) Assay for matrix metalloproteinase-10 (MMP10) using HepaRG (AID 2283517). The essentials: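 In differentiated HepaRG cultures kept in 0.5% DMSO, test chemicals act for 48 h over an eight-point range with a top dose of 100 uM. Expression is then quantified by TaqMan RT-PCR against ACTB, GAPDH and POLR2A.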

Read-out in assay [6]: MYC, MYC (gene 4609)
Description: LTEA_HepaRG_MYC: Life Technologies and Expression Analysis (LTEA) Assay for MYC using HepaRG (AID 2283518). The essentials: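 MYC transcript changes, up or down relative to 0.5% DMSO, from TaqMan qRT-PCR normalized to three housekeeping genes. Human HepaRG cultures received chemicals for 48 h at eight half-log concentrations up to 100 uM, in duplicate.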

Read-out in assay [7]: matrix metalloproteinase-3 (MMP3), MMP3 (gene 4314)
Description: LTEA_HepaRG_MMP3: Life Technologies and Expression Analysis (LTEA) Assay for matrix metalloproteinase-3 (MMP3) using HepaRG (AID 2283519). The essentials: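 Human liver HepaRG cultures received chemicals (top concentration 100 uM, 0.5% DMSO) for 48 h in duplicate. MMP3 mRNA induction or loss was then assessed via TaqMan qRT-PCR with housekeeping-gene normalisation.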

Read-out in assay [8]: Paternally Expressed 10 (PEG10), PEG10 (gene 23089)
Description: LTEA_HepaRG_PEG10: Life Technologies and Expression Analysis (LTEA) Assay for Paternally Expressed 10 (PEG10) using HepaRG (AID 2283520).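 As to AC50: PEG10 transcript by qRT-PCR normalised to ACTB GAPDH and POLR2A.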 The gist of the method: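 PEG10 transcript measured by Fluidigm qRT-PCR, normalized to three housekeeping genes, in HepaRG cells treated 48 h (highest 100 uM, half-log steps, 0.5% DMSO vehicle). Cells plated 48 h before switching to serum-free induction medium.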

Read-out in assay [9]: Nuclear factor NF-kappa-B p105 subunit (Homo sapiens) (UniProt P19838)
Description: LTEA_HepaRG_NFKB1: Life Technologies and Expression Analysis (LTEA) Assay for Nuclear Factor Kappa B Subunit 1 (NFKB1) using HepaRG (AID 2283521).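 Also: TaqMan qRT-PCR transcript normalised to ACTB GAPDH and POLR2A housekeeping genes.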 The essentials:
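Differentiated human HepaRG cells in serum-free induction medium with 0.5% DMSO were exposed for 48 h to eight half-log concentrations, top 100 uM, in duplicate. NFKB1 mRNA measured by Fluidigm TaqMan qRT-PCR, normalised to ACTB, GAPDH and POLR2A; bidirectional fit versus DMSO.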

Read-out in assay [10]: Protein phosphatase 2A (PPP2R4), PTPA (gene 5524)
Description: LTEA_HepaRG_PPP2R4: Life Technologies and Expression Analysis (LTEA) Assay for Protein phosphatase 2A (PPP2R4) using HepaRG (AID 2283522). The essentials: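 Expression was quantified by Fluidigm qRT-PCR normalised to three housekeeping genes after 48 h treatment. Human HepaRG cells received an 8-point series from 100 µM downward by half-logs, in duplicate with 0.5% DMSO vehicle and 1 mM phenobarbital as induction control.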

Read-out in assay [11]: Phosphatase and tensin (PTEN), PTEN (gene 5728)
Description: LTEA_HepaRG_PTEN: Life Technologies and Expression Analysis (LTEA) Assay for Phosphatase and tensin (PTEN) using HepaRG (AID 2283523). The essentials: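 Expression of PTEN is quantified in the human liver line HepaRG following two days of dosing (top concentration 100 uM, half-log dilutions, 0.5% DMSO). Values derive from bidirectional curve fitting relative to DMSO controls.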

Read-out in assay [12]: solute carrier (SLC22A1), SLC22A1 (gene 6580)
Description: LTEA_HepaRG_SLC22A1: Life Technologies and Expression Analysis (LTEA) Assay for solute carrier (SLC22A1) using HepaRG (AID 2283524). The gist of the method:
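Transcript induction or suppression of SLC22A1 in human HepaRG cultures is scored after 48 h chemical treatment, with DMSO (0.5%) as baseline for bidirectional fitting. Concentrations span eight half-log points topping at 100 uM.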

Read-out in assay [13]: Pyruvate Dehydrogenase Kinase 4 (PDK4), PDK4 (gene 5166)
Description: LTEA_HepaRG_PDK4: Life Technologies and Expression Analysis (LTEA) Assay for Pyruvate Dehydrogenase Kinase 4 (PDK4) using HepaRG (AID 2283525). The gist of the method: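 Eight-point, half-log concentration series (max 100 uM, 0.5% DMSO) applied to differentiated HepaRG cells for 48 h in duplicate. Endpoint: PDK4 mRNA induction or repression by qRT-PCR against DMSO baseline.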

Read-out in assay [14]: NAD(P)H dehydrogenase [quinone] 1 (NQO1), NQO1 (gene 1728)
Description: LTEA_HepaRG_NQO1: Life Technologies and Expression Analysis (LTEA) Assay for NAD(P)H dehydrogenase [quinone] 1 (NQO1) using HepaRG (AID 2283526). The gist of the method:
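NQO1 transcript induction or loss measured by TaqMan qRT-PCR, referenced to three housekeeping genes and fitted bidirectionally against 0.5% DMSO. HepaRG cultures exposed 48 h, duplicate, eight-point half-log series, top 100 uM.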

Read-out in assay [15]: Nuclear factor erythroid 2-related factor 2 (Homo sapiens) (UniProt Q16236)
Description: LTEA_HepaRG_NFE2L2: Life Technologies and Expression Analysis (LTEA) Assay for Nuclear factor erythroid 2-related factor 2 (NFE2L2) Transcription Factor using HepaRG (AID 2283527).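 Also: TaqMan qRT-PCR transcript level normalised to ACTB GAPDH and POLR2A housekeeping genes.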 The gist of the method:
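Human liver HepaRG line treated in duplicate for 48 h with an eight-point series topping at 100 uM. Gene expression of NFE2L2 by qRT-PCR, bidirectionally fitted against the vehicle control.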

Read-out in assay [16]: succinate dehydrogenase complex iron sulfur subunit B (SDHB), SDHB (gene 6390)
Description: LTEA_HepaRG_SDHB: Life Technologies and Expression Analysis (LTEA) Assay for succinate dehydrogenase complex iron sulfur subunit B (SDHB) using HepaRG (AID 2283528). The gist of the method: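 HepaRG cells (~100,000/well, plated 48 h) exposed in duplicate for 48 h in serum-free induction medium to 8-point half-log series from 100 uM in 0.5% DMSO; mRNA by qRT-PCR normalised to ACTB, GAPDH, POLR2A; bidirectional fit versus DMSO.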

Read-out in assay [17]: Signal transducer and activator of transcription 3 (Homo sapiens) (UniProt P40763)
Description: LTEA_HepaRG_STAT3: Life Technologies and Expression Analysis (LTEA) Assay for Signal transducer and activator of transcription (STAT3) using HepaRG (AID 2283529). The gist of the method:
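In this transcriptional endpoint, HepaRG cultures receive test chemicals at up to 100 uM for 48 h, tested in duplicate. STAT3 mRNA is normalized to ACTB, GAPDH and POLR2A.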

Read-out in assay [18]: solute carrier (SLCO1B1), SLCO1B1 (gene 10599)
Description: LTEA_HepaRG_SLCO1B1: Life Technologies and Expression Analysis (LTEA) Assay for solute carrier (SLCO1B1) using HepaRG (AID 2283530). The essentials: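 SLCO1B1 transcript levels were quantified by TaqMan qRT-PCR using three housekeeping genes for normalization. This followed 48 h chemical exposure (100 uM top, half-log, 8 points, 0.5% DMSO) of HepaRG liver cells, with gain or loss fitted relative to DMSO.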

Read-out in assay [19]: sulfotransferase 2A1 (SULT2A1), SULT2A1 (gene 6822)
Description: LTEA_HepaRG_SULT2A1: Life Technologies and Expression Analysis (LTEA) Assay for sulfotransferase 2A1 (SULT2A1) using HepaRG (AID 2283531). The gist of the method: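 Expression change of SULT2A1, by qRT-PCR with three housekeeping-gene normalization, was scored bidirectionally versus DMSO. Cells: differentiated HepaRG, dosed in duplicate for 48 h across 8 points, highest 100 µM, half-log dilution, 0.5% DMSO.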

Read-out in assay [20]: Transforming Growth Factor (TGFA), TGFA (gene 7039)
Description: LTEA_HepaRG_TGFA: Life Technologies and Expression Analysis (LTEA) Assay for Transforming Growth Factor (TGFA) using HepaRG (AID 2283532). The essentials:
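Gene expression of TGFA was quantified by qRT-PCR after human HepaRG cells were treated for 48 h with test chemicals (eight concentrations, highest 100 uM, 0.5% DMSO). Activity in either direction was fitted relative to DMSO.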

The structures appear in SMILES notation. Where “and” joins values, the source holds several entries; their conditions need not be identical. Equal values may be shown once. Calls of active or inactive are those of the source. The calls were made as follows: active = hit-call score of the fitted dose curve at least 0.9, where 1 is the maximum; inactive = score below 0.9.

Signal transducer and activator of transcription 3 (Homo sapiens), sequence (P40763 whole entry, looked up): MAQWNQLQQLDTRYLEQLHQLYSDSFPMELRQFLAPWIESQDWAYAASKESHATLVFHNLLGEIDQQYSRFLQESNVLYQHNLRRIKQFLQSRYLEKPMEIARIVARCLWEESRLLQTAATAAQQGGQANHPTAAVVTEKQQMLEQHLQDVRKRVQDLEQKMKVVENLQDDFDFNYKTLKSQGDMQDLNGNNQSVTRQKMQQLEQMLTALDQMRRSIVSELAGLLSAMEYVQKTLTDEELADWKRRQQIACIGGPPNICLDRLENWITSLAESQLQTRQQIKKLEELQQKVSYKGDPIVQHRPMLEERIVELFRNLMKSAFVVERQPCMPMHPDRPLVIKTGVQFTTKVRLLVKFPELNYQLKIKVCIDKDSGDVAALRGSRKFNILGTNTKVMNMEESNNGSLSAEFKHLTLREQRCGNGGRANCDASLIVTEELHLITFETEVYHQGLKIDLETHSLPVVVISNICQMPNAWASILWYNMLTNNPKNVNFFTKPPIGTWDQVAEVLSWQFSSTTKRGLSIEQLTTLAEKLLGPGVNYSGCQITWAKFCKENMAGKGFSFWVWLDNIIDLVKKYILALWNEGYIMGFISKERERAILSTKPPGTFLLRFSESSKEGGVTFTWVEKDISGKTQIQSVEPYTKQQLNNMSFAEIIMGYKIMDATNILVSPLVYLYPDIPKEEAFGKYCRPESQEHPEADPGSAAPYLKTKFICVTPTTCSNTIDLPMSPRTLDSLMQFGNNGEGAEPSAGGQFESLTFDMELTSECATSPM
Nuclear factor erythroid 2-related factor 2 (Homo sapiens), sequence (Q16236 whole entry, looked up): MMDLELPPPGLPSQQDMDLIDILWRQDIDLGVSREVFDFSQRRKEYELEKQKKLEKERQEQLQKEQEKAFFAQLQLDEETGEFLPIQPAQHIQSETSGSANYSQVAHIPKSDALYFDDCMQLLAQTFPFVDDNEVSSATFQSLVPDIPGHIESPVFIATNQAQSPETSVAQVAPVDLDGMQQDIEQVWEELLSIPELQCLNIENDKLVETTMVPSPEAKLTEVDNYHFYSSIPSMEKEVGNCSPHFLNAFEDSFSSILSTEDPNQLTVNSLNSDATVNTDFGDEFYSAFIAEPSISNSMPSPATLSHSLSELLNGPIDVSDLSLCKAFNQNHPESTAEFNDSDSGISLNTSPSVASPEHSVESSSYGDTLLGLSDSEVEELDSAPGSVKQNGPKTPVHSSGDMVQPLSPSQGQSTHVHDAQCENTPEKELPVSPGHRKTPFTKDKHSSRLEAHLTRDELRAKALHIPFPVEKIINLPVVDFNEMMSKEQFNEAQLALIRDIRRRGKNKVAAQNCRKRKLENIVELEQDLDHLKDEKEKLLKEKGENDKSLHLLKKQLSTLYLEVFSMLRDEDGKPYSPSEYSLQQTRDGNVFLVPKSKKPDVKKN
Nuclear factor NF-kappa-B p105 subunit (Homo sapiens), sequence (P19838 whole entry, looked up): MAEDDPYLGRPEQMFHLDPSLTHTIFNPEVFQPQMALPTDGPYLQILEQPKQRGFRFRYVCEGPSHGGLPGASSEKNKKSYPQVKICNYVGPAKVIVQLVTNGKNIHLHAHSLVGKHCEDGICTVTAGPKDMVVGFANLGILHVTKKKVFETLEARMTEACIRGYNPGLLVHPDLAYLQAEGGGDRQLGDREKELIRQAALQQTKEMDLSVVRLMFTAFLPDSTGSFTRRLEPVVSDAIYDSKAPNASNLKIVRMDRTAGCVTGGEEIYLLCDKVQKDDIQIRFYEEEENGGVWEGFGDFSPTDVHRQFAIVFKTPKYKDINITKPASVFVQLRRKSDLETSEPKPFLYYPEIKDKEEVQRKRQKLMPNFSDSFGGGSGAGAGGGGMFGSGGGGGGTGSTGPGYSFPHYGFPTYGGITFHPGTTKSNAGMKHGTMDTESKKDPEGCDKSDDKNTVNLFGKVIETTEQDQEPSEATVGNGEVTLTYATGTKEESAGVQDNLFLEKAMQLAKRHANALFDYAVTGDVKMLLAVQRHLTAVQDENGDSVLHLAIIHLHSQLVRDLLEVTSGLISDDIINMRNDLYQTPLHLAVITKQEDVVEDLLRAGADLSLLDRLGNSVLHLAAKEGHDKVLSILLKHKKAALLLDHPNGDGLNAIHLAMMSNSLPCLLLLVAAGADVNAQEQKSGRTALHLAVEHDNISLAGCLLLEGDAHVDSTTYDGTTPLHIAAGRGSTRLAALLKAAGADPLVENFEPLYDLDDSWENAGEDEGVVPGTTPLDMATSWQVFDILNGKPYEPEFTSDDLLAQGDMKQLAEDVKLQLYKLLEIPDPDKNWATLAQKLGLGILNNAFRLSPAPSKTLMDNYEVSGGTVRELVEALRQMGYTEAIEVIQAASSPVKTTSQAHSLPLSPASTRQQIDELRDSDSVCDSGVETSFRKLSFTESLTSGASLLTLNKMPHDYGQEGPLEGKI

As for `ClC1C(Cl)C(Cl)C(Cl)C(Cl)C1Cl` (stereo not drawn), the call in [1], in assay [2], in assay [3], in assay [4], in assay [5] and in [6] was inactive. Further, the compound was classed as inactive in assay [7], in [9], in assay [10], in [11], in [12] and in assay [13]. Also, the call in assay [14], in assay [15], in assay [16], in assay [17], in assay [18] and in assay [19] was inactive. The outcome in [20] was inactive. Moreover, the AC50 in assay [8] was 4.25 µM (active) and 27.6 µM (active).

Turning to `CCC(C)Nc1c([N+](=O)[O-])cc(C(C)(C)C)cc1[N+](=O)[O-]` (stereo not drawn), the compound was classed as inactive in [1], in assay [2], in [3], in [4], in assay [5] and in assay [6]. The outcome in [7], in [10], in [11], in assay [12], in assay [13] and in assay [14] was inactive. Besides, the result in [15], in assay [16], in [17], in assay [18], in assay [19] and in assay [20] was inactive. Also, the AC50 in assay [8] is 29.9 µM (active).

`CNC(=O)Oc1cccc(N=CN(C)C)c1`: the result in assay [1], in assay [2], in assay [3], in assay [4], in assay [5] and in assay [6] was inactive. The outcome in assay [7], in assay [8], in assay [10], in [11], in assay [12] and in assay [13] was inactive. Besides, the compound was classed as inactive in assay [14], in assay [15], in assay [16], in [17], in assay [18] and in assay [19]. Further, the result in [20] was inactive.

Broadly, the AC50 is the concentration giving half of the maximal activity seen.
